According to PubChem BioAssay (NCI):
The panel holds about 83,000 compounds, 20% with a hit somewhere; the sample as a whole holds those more often.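 Single-dose data. Exposure time 48 hours. Values below 10 considered active.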 Active and inactive are the calls of the source.

Tests used:
Assay in all cases: NCI-60 one-dose screen, 48 h (100 = growth as untreated, 0 = no growth, -100 = all killed)
Conditions in all cases: 10 µM unless noted
SK-MEL-2 melanoma = system: SK-MEL-2 melanoma
EKVX NSCLC = system: EKVX NSCLC
SN12C renal = system: SN12C renal
UO-31 renal = system: UO-31 renal
TK-10 renal = system: TK-10 renal
ACHN renal = system: ACHN renal
CAKI-1 renal = system: CAKI-1 renal
A498 renal = system: A498 renal
CCRF-CEM leukemia = system: CCRF-CEM leukemia
MOLT-4 leukemia = system: MOLT-4 leukemia
SR leukemia = system: SR leukemia
RPMI-8226 leukemia = system: RPMI-8226 leukemia
OVCAR-8 ovarian = system: OVCAR-8 ovarian
OVCAR-5 ovarian = system: OVCAR-5 ovarian
OVCAR-4 ovarian = system: OVCAR-4 ovarian
SK-OV-3 ovarian = system: SK-OV-3 ovarian
IGROV1 ovarian = system: IGROV1 ovarian
OVCAR-3 ovarian = system: OVCAR-3 ovarian
HS 578T breast = system: HS 578T breast
NCI/ADR-RES ovarian = system: NCI/ADR-RES ovarian

Measured: growth

Oc1c(Cl)cc(Cl)c2ccc(Cn3cc(-c4cc(C(F)(F)F)cc(C(F)(F)F)c4)nn3)nc12
active: CCRF-CEM leukemia 4.83% | MOLT-4 leukemia 2.95% | SR leukemia -14% | RPMI-8226 leukemia 3.44% | OVCAR-3 ovarian -4.28%
inactive: SK-MEL-2 melanoma 89.9% | EKVX NSCLC 80.9% | SN12C renal 65.4% | UO-31 renal 57% | TK-10 renal 96.7% | ACHN renal 11.4% | CAKI-1 renal 13.8% | A498 renal 103% | OVCAR-8 ovarian 53.6% | OVCAR-5 ovarian 95.6% | OVCAR-4 ovarian 48.6% | SK-OV-3 ovarian 115% | IGROV1 ovarian 82.3% | HS 578T breast 94.9% | NCI/ADR-RES ovarian 97.8%

CCOC(=O)C1=C(NC)OCC1=O
inactive: SK-MEL-2 melanoma 116% | EKVX NSCLC 99.3% | SN12C renal 103% | UO-31 renal 88.3% | TK-10 renal 99.4% | ACHN renal 110% | CAKI-1 renal 100% | A498 renal 86.1% | CCRF-CEM leukemia 101% | MOLT-4 leukemia 97.3% | SR leukemia 93.6% | RPMI-8226 leukemia 99.6% | OVCAR-8 ovarian 98.6% | OVCAR-5 ovarian 115% | OVCAR-4 ovarian 112% | SK-OV-3 ovarian 110% | IGROV1 ovarian 113% | OVCAR-3 ovarian 109% | HS 578T breast 94.7% | NCI/ADR-RES ovarian 105%

O=[N+]([O-])c1ccc(-c2nc(N3CCOCC3)c3c4c(sc3n2)CCCC4)cc1
inactive: SK-MEL-2 melanoma 95.6% | EKVX NSCLC 93.8% | SN12C renal 106% | UO-31 renal 67.2% | TK-10 renal 105% | ACHN renal 96.2% | CAKI-1 renal 76.5% | A498 renal 109% | CCRF-CEM leukemia 101% | MOLT-4 leukemia 86.4% | SR leukemia 76.4% | RPMI-8226 leukemia 109% | OVCAR-8 ovarian 99.8% | OVCAR-5 ovarian 95.4% | OVCAR-4 ovarian 92.2% | SK-OV-3 ovarian 81.2% | IGROV1 ovarian 75.2% | OVCAR-3 ovarian 93.8% | HS 578T breast 90.7% | NCI/ADR-RES ovarian 102%

OCc1cccc(-c2ccc3ncc(-c4nc(NC5CC5)ncc4F)n3c2)c1
active: SK-MEL-2 melanoma -55.4% | EKVX NSCLC 2.69% | SN12C renal -15.4% | UO-31 renal -14.1% | ACHN renal -13.2% | CAKI-1 renal 1.44% | A498 renal -47.8% | CCRF-CEM leukemia -2% | MOLT-4 leukemia -27.8% | SR leukemia -13.5% | RPMI-8226 leukemia -29.8% | OVCAR-8 ovarian -2.83% | OVCAR-5 ovarian -9.98% | OVCAR-4 ovarian -1.5% | IGROV1 ovarian -13.3% | OVCAR-3 ovarian -1.89% | HS 578T breast -29.8% | NCI/ADR-RES ovarian -3.01%
inactive: TK-10 renal 13.5% | SK-OV-3 ovarian 14%

COc1ccc(/C=C2\C(=O)N=C3N2NC(c2cc(Br)ccc2O)C=C(C)N3c2ccccc2)cc1 (stereo not given)
inactive: SK-MEL-2 melanoma 104% | EKVX NSCLC 105% | SN12C renal 97.6% | UO-31 renal 81.6% | TK-10 renal 118% | ACHN renal 99% | CAKI-1 renal 96.5% | A498 renal 94.1% | CCRF-CEM leukemia 99.8% | MOLT-4 leukemia 97.4% | SR leukemia 102% | RPMI-8226 leukemia 91.5% | OVCAR-8 ovarian 98.1% | OVCAR-5 ovarian 104% | OVCAR-4 ovarian 96.5% | SK-OV-3 ovarian 99.6% | IGROV1 ovarian 91% | OVCAR-3 ovarian 103% | HS 578T breast 95.9% | NCI/ADR-RES ovarian 93.9%

CN(CCOc1ccc(C#N)cc1)CCOc1ccc(C#N)cc1
inactive: SK-MEL-2 melanoma 66.9% | EKVX NSCLC 80.3% | SN12C renal 81.6% | UO-31 renal 63% | TK-10 renal 94.3% | ACHN renal 83.6% | CAKI-1 renal 99.7% | A498 renal 12.7% | MOLT-4 leukemia 94.4% | SR leukemia 49.6% | OVCAR-8 ovarian 93.5% | OVCAR-5 ovarian 79% | OVCAR-4 ovarian 75% | SK-OV-3 ovarian 46.8% | IGROV1 ovarian 61.1% | OVCAR-3 ovarian 97.6% | HS 578T breast 49.2% | NCI/ADR-RES ovarian 67.1%
active: CCRF-CEM leukemia -84.4% | RPMI-8226 leukemia 7.02%

CN(C)c1ccc(Nc2cc(-c3cccc(OC(F)(F)F)c3)nc3ccc(N4CCCC4)cc23)cc1
inactive: SK-MEL-2 melanoma 106% | EKVX NSCLC 89.3% | SN12C renal 40.3% | UO-31 renal 74% | TK-10 renal 95.4% | ACHN renal 97.6% | CAKI-1 renal 89.6% | A498 renal 98.3% | OVCAR-5 ovarian 100% | SK-OV-3 ovarian 98.6%
active: CCRF-CEM leukemia 3.82% | MOLT-4 leukemia 2.94% | SR leukemia -14.6% | RPMI-8226 leukemia -33% | OVCAR-8 ovarian -26.6% | OVCAR-4 ovarian -73.8% | IGROV1 ovarian -17.9% | OVCAR-3 ovarian -49.7% | HS 578T breast -1.71% | NCI/ADR-RES ovarian -30.2%

C#CCOc1ccc2ncnc(Nc3cccc(NC(=O)C=C)c3)c2c1
inactive: SK-MEL-2 melanoma 70.8% | EKVX NSCLC 51.6% | SN12C renal 65.3% | UO-31 renal 41.3% | TK-10 renal 45.2% | ACHN renal 45.8% | CAKI-1 renal 45.5% | A498 renal 47.7% | CCRF-CEM leukemia 79.9% | MOLT-4 leukemia 60.6% | SR leukemia 17.1% | RPMI-8226 leukemia 80.2% | OVCAR-8 ovarian 45.8% | OVCAR-5 ovarian 89.6% | OVCAR-4 ovarian 76% | SK-OV-3 ovarian 60.6% | IGROV1 ovarian 33.8% | OVCAR-3 ovarian 60.6% | HS 578T breast 67.3% | NCI/ADR-RES ovarian 80.2%

Cc1c(-n2nnc(-c3nc4ccccc4s3)c2N)c(=O)n(-c2ccccc2)n1C
inactive: SK-MEL-2 melanoma 107% | EKVX NSCLC 101% | SN12C renal 108% | UO-31 renal 73.9% | TK-10 renal 109% | ACHN renal 100% | CAKI-1 renal 87% | A498 renal 112% | CCRF-CEM leukemia 107% | MOLT-4 leukemia 98.3% | SR leukemia 103% | RPMI-8226 leukemia 105% | OVCAR-8 ovarian 102% | OVCAR-5 ovarian 92.8% | OVCAR-4 ovarian 105% | SK-OV-3 ovarian 97.8% | IGROV1 ovarian 90.5% | OVCAR-3 ovarian 107% | HS 578T breast 100% | NCI/ADR-RES ovarian 92.5%

CN1C(=O)/C(=C/c2ccc(C(=O)Nc3ncc(Cc4ccc(Cl)cc4)s3)cc2)SC1=S
inactive: SK-MEL-2 melanoma 75.6% | EKVX NSCLC 52.6% | SN12C renal 68.1% | UO-31 renal 46.7% | TK-10 renal 57.7% | ACHN renal 29.2% | CAKI-1 renal 21.2% | A498 renal 39.9% | CCRF-CEM leukemia 55.5% | MOLT-4 leukemia 46.8% | SR leukemia 43.2% | RPMI-8226 leukemia 61.3% | OVCAR-8 ovarian 60.4% | OVCAR-5 ovarian 58.1% | OVCAR-4 ovarian 54.9% | SK-OV-3 ovarian 58% | IGROV1 ovarian 44.4% | OVCAR-3 ovarian 27.2% | HS 578T breast 42% | NCI/ADR-RES ovarian 37.5%

COc1ccccc1Nc1nc2c(s1)C1=CC[C@H]3[C@@H]4CC[C@H]([C@H](C)CCCC(C)C)[C@@]4(C)CC[C@@H]3[C@@]1(C)CC2
inactive: SK-MEL-2 melanoma 115% | EKVX NSCLC 105% | SN12C renal 99.6% | UO-31 renal 73.5% | TK-10 renal 117% | ACHN renal 104% | CAKI-1 renal 90.5% | A498 renal 132% | CCRF-CEM leukemia 109% | MOLT-4 leukemia 104% | SR leukemia 108% | RPMI-8226 leukemia 111% | OVCAR-8 ovarian 103% | OVCAR-5 ovarian 106% | OVCAR-4 ovarian 99.8% | SK-OV-3 ovarian 101% | IGROV1 ovarian 99.2% | OVCAR-3 ovarian 103% | HS 578T breast 105% | NCI/ADR-RES ovarian 96.1%

COc1ccc(-c2nnc3n(C)c(=O)c4ccccc4n23)cc1N
active: A498 renal -8.12% | OVCAR-3 ovarian 6.12%
inactive: SK-MEL-2 melanoma 22% | EKVX NSCLC 55.7% | SN12C renal 34.6% | UO-31 renal 44.3% | TK-10 renal 45.3% | ACHN renal 50.8% | CAKI-1 renal 29.2% | CCRF-CEM leukemia 18.5% | MOLT-4 leukemia 33.4% | SR leukemia 21.7% | RPMI-8226 leukemia 20% | OVCAR-8 ovarian 33.6% | OVCAR-5 ovarian 45.2% | OVCAR-4 ovarian 59.3% | SK-OV-3 ovarian 22% | IGROV1 ovarian 51.9% | HS 578T breast 32% | NCI/ADR-RES ovarian 22.8%

Cc1ccc(C2=Nc3c(N)ncnc3NC(c3ccc4c(c3)OCO4)C2)cc1 (stereo not given)
inactive: SK-MEL-2 melanoma 61.8% | EKVX NSCLC 83.2% | SN12C renal 96.8% | UO-31 renal 60.9% | TK-10 renal 84.5% | ACHN renal 74.3% | CAKI-1 renal 56.6% | A498 renal 55.4% | MOLT-4 leukemia 49.3% | SR leukemia 15.8% | RPMI-8226 leukemia 40.1% | OVCAR-8 ovarian 81% | OVCAR-5 ovarian 74.6% | OVCAR-4 ovarian 87.6% | SK-OV-3 ovarian 78.3% | IGROV1 ovarian 32% | OVCAR-3 ovarian 37.8% | HS 578T breast 78% | NCI/ADR-RES ovarian 17.8%
active: CCRF-CEM leukemia -39.4%

C=CCc1c(O)c(C(=O)/C=C/c2ccc(Cl)cc2)c(OC)c2ccoc12
active: RPMI-8226 leukemia 8.82%
inactive: SK-MEL-2 melanoma 15.7% | EKVX NSCLC 56.3% | SN12C renal 57.2% | UO-31 renal 51.4% | TK-10 renal 57.2% | ACHN renal 55% | CAKI-1 renal 19.5% | A498 renal 46.9% | CCRF-CEM leukemia 21.4% | MOLT-4 leukemia 15.3% | SR leukemia 17.7% | OVCAR-8 ovarian 42.6% | OVCAR-5 ovarian 100% | OVCAR-4 ovarian 57.3% | SK-OV-3 ovarian 66.4% | IGROV1 ovarian 43.3% | OVCAR-3 ovarian 32.8% | HS 578T breast 81% | NCI/ADR-RES ovarian 39.1%

CC(=O)OCc1nc(C#N)c(N(C)C)o1
inactive: SK-MEL-2 melanoma 88.8% | EKVX NSCLC 90.6% | SN12C renal 97.7% | UO-31 renal 89.9% | TK-10 renal 84.1% | ACHN renal 98% | CAKI-1 renal 92.7% | A498 renal 84.7% | CCRF-CEM leukemia 88.2% | MOLT-4 leukemia 97.1% | SR leukemia 92.2% | RPMI-8226 leukemia 99.6% | OVCAR-8 ovarian 94.1% | OVCAR-5 ovarian 86.9% | OVCAR-4 ovarian 100% | SK-OV-3 ovarian 90.1% | IGROV1 ovarian 95% | OVCAR-3 ovarian 99.1% | HS 578T breast 99.4% | NCI/ADR-RES ovarian 103%
